The record followed here is PubChem BioAssay (NCI).

Common to all, as to assay: NCI-60 one-dose screen, 48 h (100 = growth as untreated, 0 = no growth, -100 = all killed)
Common to all, as to conditions: 10 µM unless noted

The test system of assay [1] is SR leukemia.
For assay [2], the system named is RPMI-8226 leukemia.
Assay [3] relates to OVCAR-8 ovarian.
In assay [4] the test system is OVCAR-5 ovarian.
Assay [5] concerns OVCAR-4 ovarian.
The test system of assay [6] is SK-OV-3 ovarian.
Assay [7] deals with IGROV1 ovarian.
The subject of assay [8] is OVCAR-3 ovarian.
The test system of assay [9] is HS 578T breast.
Assay [10] has as its system NCI/ADR-RES ovarian.

The structures appear in SMILES notation. This is part of a sample that, as a whole, favours compounds with a hit. Of some 83,000 tested, about 20% had one in any assay.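 Negative percent growth values reflect cell death: -40 means 40% of the cells present at the start died, and -100 means all died.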 A number with no mark means an inactive call. The source made the active and inactive calls. The calls were made as follows: active = growth percent below 10; inactive = the rest.

For `COc1cc2nc(Cc3ccc(C)cc3)[nH]c(=O)c2cc1OC`, the growth in assay [1] was 100%; in assay [2], 88.2%; in [3] it was 104%; in assay [4], 102%; in assay [5], 108%; in assay [6], 113%. The growth was 109% in assay [7], 109% in assay [8], 100% in assay [9] and 102% in assay [10].

As to `CCCCCOc1ccc(/C=N/Nc2cc(C)nc3ccc(Br)cc23)cc1`, the growth is -9.53% (active) in assay [1]; -8.25% (active) in assay [2]; -46.3% (active) in assay [3]; 106% in assay [4]; 4.88% (active) in [5]; 102% in assay [6]. Besides, the growth in [7] is -11.7% (active); in assay [8] it was -83.2% (active); in [9] it was 85.5%; in assay [10], 63.6%.

For the compound `O=C1Nc2c(ccc(Cl)c2Cl)/C1=C/c1ccc(F)cc1`, the growth in [1] was 73.9%; in [2], 96.5%; in [3] it was 97.9%; in [4] it was 84.4%; in [5], 73.8%; in assay [6], 89.7%. In addition, the growth in assay [7] was 42.8%; in assay [8], 83.5%; in assay [9], 73.8%; in assay [10], 94%.

Take `[2H]C1([2H])NC([2H])([2H])C([2H])([2H])N(c2ccc(Nc3ncc4cc(C(=O)N(C)C)n(C5CCCC5)c4n3)nc2)C1([2H])[2H]`: the growth was 39.8% in [1]; 34.8% in [2]; 85.2% in assay [3]; 39.8% in assay [4]; 92.7% in assay [5]; 58.3% in assay [6]. The growth in assay [7] is 73.4%; in assay [8], 107%; in assay [9], 71.2%; in [10], 104%.

With `FC(F)(F)Oc1cccc(-c2cc(NCCCCCCNc3cc(-c4cccc(OC(F)(F)F)c4)nc4ccc(N5CCCC5)cc34)c3cc(N4CCCC4)ccc3n2)c1`, the growth in assay [1] was -40.7% (active); in [2], -34.3% (active); in [3], -50.2% (active); in assay [4], -29.4% (active); in [5], -72.7% (active); in assay [6], 89.8%. The growth in [7] is -64% (active); in assay [8], -95.9% (active); in assay [9], -4.44% (active); in [10], 21.6%.

On to `CN(C)C(=O)OCc1nc2c(N3CCOCC3)nc(-c3ccccc3)nc2n1C`, for which the growth was 4.42% (active) in assay [1]; -30% (active) in [2]; -5.95% (active) in assay [3]; -85.5% (active) in [4]; -82.2% (active) in assay [5]; 59.7% in assay [6]. The growth is -95.2% (active) in [7], -78.1% (active) in assay [8], -35.2% (active) in assay [9] and -8.35% (active) in assay [10].

As to `Clc1ccc(N2N=C(c3cccc(Nc4ccncc4)c3)CC2c2ccccc2)cc1` (stereo not given), the growth in [1] was 51.7%; in assay [2] it was 92.7%; in assay [3], 94.5%; in assay [4], 90%; in assay [5], 88.9%; in assay [6], 87.6%. In addition, the growth in assay [7] was 92.9%; in assay [8], 97.1%; in assay [9], 72.7%; in [10], 101%.

In the case of `CC(=O)[C@@H]1CC[C@]2(C(N)=O)CC[C@]3(C)[C@H](CC[C@@H]4[C@@]5(C)CCC(=O)C(C)(C)[C@@H]5CC[C@]43C)[C@@H]12`, the growth in assay [1] is 94.4%; in assay [2] it was 80.4%; in [3], 109%; in [4], 101%; in [5], 89.1%; in [6], 90.6%. The growth in assay [7] is 107%; in assay [8], 103%; in assay [9] it was 120%; in [10], 98.7%.

`COc1ccccc1C(C[N+](=O)[O-])c1c(-c2ccccc2)[nH]c2cc(C)ccc12` (stereo not given): the growth in assay [1] is 24.2%; in assay [2], 61.5%; in [3] it was 75.3%; in assay [4] it was 89.5%; in [5], 81.7%; in [6] it was 88.6%. Besides, the growth is 53.6% in assay [7], 76.1% in assay [8], 83% in assay [9] and 50.1% in assay [10].

Regarding `CN(C)C(=O)c1cc2cnc(Nc3ccc(-c4csc5c(=O)cc(N6CCOCC6)oc45)cc3)nc2n1C1CCCC1`, the growth in assay [1] was 0.0235% (active); in assay [2], -46.7% (active); in [3], 2.54% (active); in assay [4], -9.43% (active); in assay [5], 12.4%; in assay [6], -28.3% (active). The growth in [7] is -7.11% (active); in [8], 2.63% (active); in [9] it was -8.99% (active); in assay [10], 0.628% (active).

Take `O=S(=O)(NCCCNc1nccc(-c2c(-c3cccc(O)c3)nc3occn23)n1)c1ccc(F)cc1`: the growth in assay [1] was 76.6%; in assay [2], 77%; in assay [3], 79%; in assay [4], 128%; in assay [5], 110%; in assay [6] it was 71.1%. Also, the growth in [7] is 76.2%; in assay [8] it was 96.8%; in assay [9], 82.3%; in assay [10], 105%.

Turning to `Clc1ccc2c(c1)c(-c1ccccc1)nc1nncn12`, the growth in assay [1] is 83.8%; in assay [2] it was 103%; in assay [3], 106%; in [4] it was 115%; in [5], 121%; in [6], 107%. Further, the growth was 109% in assay [7], 110% in assay [8], 106% in assay [9] and 101% in [10].

`O=C1OC(=O)C2C1CC=CC2c1ccccc1` (stereo not given): the growth is 55% in [1]; 93.8% in assay [2]; 95.3% in assay [3]; 85.6% in assay [4]; 83.4% in assay [5]; 81.8% in assay [6]. Also, the growth in assay [7] is 84.6%; in [8], 104%; in assay [9] it was 76.7%; in [10], 91.1%.

With `CCNC(=O)c1[nH]cc(-c2ccc(OC)cc2)c1-c1cc(OC)c(OC)c(OC)c1`, the growth in [1] is 19.5%; in assay [2] it was 38%; in [3], 66.3%; in assay [4] it was 74.6%; in assay [5], 45.7%; in [6] it was 57.7%. The growth in assay [7] was 47.4%; in assay [8], 2.53% (active); in assay [9], 45.3%; in [10], 19.8%.

`CC(C)(C#N)N1CCN(c2ccccc2Cl)CC1`: the growth in assay [1] is 101%; in [2] it was 105%; in [3] it was 93.9%; in assay [4], 97.2%; in [5], 119%; in assay [6], 103%. Further, the growth is 106% in assay [7], 101% in [8], 96.4% in [9] and 98.8% in assay [10].

For the compound `CC(=O)NCCCS(=O)(=O)O`, the growth in assay [1] is 101%; in assay [2], 113%; in assay [3], 104%; in assay [4], 100%; in assay [5], 107%; in [6] it was 103%. In addition, the growth was 108% in assay [7], 108% in assay [8], 83.4% in [9] and 101% in assay [10].

Consider `CCn1cc(C2NC(=O)c3ccccc3N2)c2cccc(C)c21` (stereo not given), for which the growth in assay [1] was -18.2% (active); in assay [2], 6.81% (active); in [3], 7.03% (active); in [4], 19.6%; in [5], 25.7%; in [6], 32.9%. Also, the growth in assay [7] was 14.4%; in assay [8], -44.9% (active); in assay [9], 7.22% (active); in [10], 8.25% (active).

Regarding `O=C(O)c1ccc[n+](CC(=O)N2CCN(c3cc4c(cc3F)c(=O)c(C(=O)O)cn4C3CC3)CC2)c1`, the growth in assay [1] is 17.2%; in [2], 75.4%; in assay [3], 79.7%; in assay [4] it was 107%; in assay [5] it was 60.4%; in assay [6], 109%. For the same compound, the growth is 95.8% in [7], 55.6% in assay [8], 87.9% in assay [9] and 94.7% in assay [10].

Take `CC(C)(O)C1CCCN1C(=O)c1ccccc1I` (stereo not given): the growth in [1] was 106%; in [2], 92.6%; in [3] it was 109%; in assay [4], 87.3%; in assay [5] it was 25.4%; in assay [6], 89.8%. The growth in [7] is 87.6%; in assay [8], 92.5%; in assay [9], 85.7%; in assay [10], 87.8%.

`O=C(Nc1ccc(F)cc1)c1c(NC(=O)C(F)(F)F)sc2c1CCCCC2`: the growth in assay [1] is 2.35% (active); in [2], -36.8% (active); in [3], 8.06% (active); in assay [4], 22.7%; in [5] it was 4.42% (active); in assay [6], -16.8% (active). Also, the growth in assay [7] is 18.1%; in [8] it was 4.39% (active); in [9], -6.84% (active); in assay [10], 0.19% (active).

Consider `O=C(Nc1sc2c(c1C(=O)O)CCCC2)c1cccc(C(F)(F)F)c1`, for which the growth in assay [1] was 115%; in assay [2] it was 80.9%; in [3], 94.6%; in assay [4], 98.5%; in [5], 86.2%; in assay [6], 83.8%. Also, the growth in assay [7] is 96.3%; in assay [8], 94.3%; in [9], 98.2%; in assay [10], 93.3%.

As to `Clc1ccc(C2CC(c3cccc(Nc4ccncc4)c3)=NN2c2ccc(Cl)cc2)cc1` (stereo not given), the growth was 2.85% (active) in assay [1]; 0.298% (active) in [2]; -38.9% (active) in assay [3]; 65.4% in assay [4]; -14.5% (active) in assay [5]; 83.7% in [6]. Also, the growth in [7] is 7.44% (active); in assay [8] it was 31%; in assay [9], 54%; in assay [10], 11.2%.

`COc1ccc(/C=C\c2nc3ccccc3s2)cc1OP(=O)(O)O`: the growth in assay [1] was 16.7%; in assay [2], 22.7%; in assay [3] it was 40.2%; in [4], 75.4%; in [5], 72.6%; in assay [6], 84.2%. Further, the growth in [7] is 37.9%; in assay [8], 0.859% (active); in [9], 14.8%; in assay [10] it was 14.4%.

`O=C1NC(=S)NC(=O)C1=Cc1cccc(C=C2C(=O)NC(=S)NC2=O)c1`: the growth in assay [1] was 96.9%; in assay [2], 101%; in assay [3], 104%; in [4], 110%; in assay [5], 105%; in assay [6], 110%. Moreover, the growth is 107% in assay [7], 108% in assay [8], 103% in assay [9] and 102% in [10].

For the compound `COc1ccncc1C#Cc1cncc(C(=O)Nc2ccc(CN3CCN(C)CC3)c(C(F)(F)F)c2)c1`, the growth in assay [1] was 9.65% (active); in assay [2], 25.8%; in [3] it was 36.7%; in assay [4] it was 22.2%; in assay [5] it was 30.7%; in [6], 32.7%. Moreover, the growth is 11.3% in assay [7], 43.5% in assay [8], 11.8% in assay [9] and 54.6% in [10].
